# Results: PubChem BioAssay (NCATS)
# Records with an inconclusive call do not appear. Activity calls are given as the source filed them. The call rests on the fitted dose curve; in most records, active means well fitted inhibition curve with a large enough effect; inconclusive means small, poorly fitted or top-dose-only effect; inactive means flat fitted curve, though single readings scatter.
# Tested on: CRL-7250
# Experiment: Cytotoxic Profiling of Annotated Libraries Using Quantitative High-Throughput Screening (AID 1296008); further: nearly all actives have a fitted effect of over 60% in size
# Settings: Five cell lines viability, CellTiter-Glo ATP luminescence, 48-72 h; max response: hits give low values
# Method in brief: (§1)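 Cytotoxicity was measured as CellTiter-Glo ATP luminescence, read after 10 min at room temperature. Compound treatment of the cells lasted 48 or 72 hr at 37 degrees Celsius in a qHTS format.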
# On the % scale 0 is the no-effect control and ±100 the full control effect; potency means the concentration at half of the fitted maximal effect.
SMILES,max response,Potency
NC(=O)Nc1cc(-c2cccc(F)c2)sc1C(=O)NC1CCCNC1 (centres undefined),-112% (inactive),–
CC(C)(C)C(=O)CN1C(=O)[C@H](NC(=O)Nc2cccc(C(=O)O)c2)CN(C2CCCCC2)c2ccccc21,1.1% (inactive),–
CC1=C(C(=O)O)/C(=C/CO[C@@H]2O[C@H](COC(=O)/C=C/c3ccc(O)cc3)[C@@H](O)[C@H](O)[C@H]2O)C(O)C1 (some centres undefined),0.839% (inactive),–
CC1(C)C[C@H](O)C[C@@]2(C)OC(=O)C=C12,1.12% (inactive),–
Nc1nc2c(ncn2[C@@H]2O[C@H](CO)[C@@H](O)[C@H]2O)c(=O)[nH]1,-5% (inactive),–
Cc1cc(Nc2ncc3cc(-c4c(Cl)cccc4Cl)c(=O)n(C)c3n2)ccc1F,–,1840 nM (active)
O=S(=O)(c1ccc(S(=O)(=O)n2cnc3ccccc32)cc1)N1CCCCCC1,-2.18% (inactive),–
CC(=O)/C=C/[C@H]1[C@](C)(O)[C@@H](O)[C@H](OC(C)=O)C2C(C)(C)CCC[C@@]21C (some centres undefined),4.5% (inactive),–
CCN(Cc1cccnc1)C(=O)CN(c1ccc(OC)nc1)S(=O)(=O)c1ccccc1C,-4.21% (inactive),–
CNS(=O)(=O)c1ccccc1Nc1nc(Nc2ccc(N3CCN(C)CC3)cc2OC)ncc1Cl,–,1460 nM (active)

# Tested on: HEK293
# Experiment: as above
# Settings: Five cell lines viability, CellTiter-Glo ATP luminescence, 48-72 h; max response: hits give low values
# Method in brief: as §1
SMILES,max response,Potency,outcome
CC(/C=C/C1=CC2=CC(=O)C(C)(O)C(O)C2=CO1)=C\C(C)CCO (centres undefined),-3.02% (inactive),–,–
CC(=O)O[C@@H]1[C@@H](CO)O[C@@](CO)(O[C@H]2O[C@H](COC(=O)/C=C/c3ccccc3)[C@@H](O)[C@H](O)[C@H]2O)[C@H]1O,0.799% (inactive),–,–
CC(c1ncncc1F)C(O)(Cn1cncn1)c1ccc(F)cc1F (centres undefined),-0.4% (inactive),–,–
CC1CCC2(OC1)OC1CC3C4CC=C5CC(O)CC(O[C@@H]6OC[C@@H](O)[C@H](O)[C@H]6O)C5(C)C4CCC3(C)C1(O)C2C (some centres undefined),3.32% (inactive),–,–
CC[C@@](C)(Nc1ccnc(-c2c[nH]c3ncccc23)n1)C(=O)NCC(F)(F)F,-4.43% (inactive),–,–
CC(=O)N[C@@H](CCCCN)C(=O)N(C)[C@@H](CC(C)C)C(=O)N[C@H](C(=O)N(C)[C@@H](Cc1ccccc1)C(=O)N[C@H](Cc1ccccc1)C(N)=O)C(C)C,-3.34% (inactive),–,–
OC/C=C/C=C/[C@H]1Cc2cc(O)cc(O)c2O1,-7.6% (inactive),–,–
CC1(C)CC[C@]2(C(=O)O[C@@H]3O[C@H](CO)[C@@H](O)[C@H](O)[C@H]3O)CC[C@]3(C)C(=CCC4[C@@]5(C)C[C@@H](O)[C@H](O)[C@](C)(C(=O)O)C5CC[C@]43C)C2C1O (some centres undefined),-1.42% (inactive),–,–
O=C(O)COCCN1CCN([C@H](c2ccccc2)c2ccc(Cl)cc2)CC1,-2.41% (inactive),–,–
COC(=O)C(C)C1CCC2(C)C(=O)C=CC(C)(O)C2C1O (centres undefined),-6.36% (inactive),–,–
COc1ccc(Oc2cc(C)c(-c3csc(NC(=O)c4ccncc4)n3)c(C)c2)cc1,–,326 nM (active),–
CCOc1cc(N2CCC(O)CC2)ccc1Nc1ncc2c(n1)N(C1CCCC1)CCC(=O)N2C,–,5800 nM (active),–
O=C(O)CC(=O)OC[C@H]1O[C@@H](Oc2ccc3c(c2)OC[C@H]2c4cc5c(cc4O[C@@H]32)OCO5)[C@H](O)[C@@H](O)[C@@H]1O,–,–,inactive
C/C=C/C=C/C(O)=C1\C(=O)[C@]2(C)C3C(C(=O)CC/C=C/C)=C(O)C4(C)C1[C@]1(C)O[C@@]4(O)[C@@]3(C)O[C@@]12O,-0.736% (inactive),–,–
COCC1OC(OC(C)(C)C2CCC3(C)C=C(C4CCC5C4(C)CC(O)C4OC(C(C)(C)OC6OC(CO)C(O)C(O)C6NC(C)=O)CCC45C)CCC3O2)C(NC(C)=O)C(O)C1O (centres undefined),-5.83% (inactive),–,–
C=C1CCC2C(C)(C(=O)O)CCCC2(C)C1CCC(C)CC(=O)O (centres undefined),-0.0508% (inactive),–,–
O=C(O)c1c(O)c(-c2ccccc2)nc2ccccc12,-11.2% (inactive),–,–
CC(O)/C=C/C1(O)C2(C)COC1(C)CC(O)C2 (centres undefined),-7.99% (inactive),–,–
NC(=O)c1cccc(-c2cc(OC(=O)NC3CCCCC3)ccc2O)c1,-86.9% (inactive),–,–
CCOc1cc(C)c(Cl)cc1S(=O)(=O)n1cnc2ccccc21,-19.4% (inactive),–,–

SMILES,max response,Potency,outcome
CC1(C)CC[C@]2(C(=O)O[C@@H]3O[C@H](CO)[C@@H](O)[C@H](O)[C@H]3O)CC[C@]3(C)C(=CCC4[C@@]5(C)CC[C@H](O[C@@H]6O[C@H](C(=O)O)[C@@H](O)[C@H](O)[C@H]6O)C(C)(C)C5CC[C@]43C)C2C1 (some centres undefined),-5.49% (inactive),–,–
CC1CC(=O)C2=C(CCC3(O)C(O)c4c(O)cccc4C(=O)C23O)C1 (centres undefined),-13.5% (inactive),–,–
O=C1CSc2ccccc2N1Cc1cccc(C(F)(F)F)c1,-20.3% (inactive),–,–
O=C(CSc1nc2c(c(=O)n1-c1ccccc1)SCC2)Nc1ccc(-c2ccccc2)cn1,–,41.1 nM (active),–
CC(C)(O[C@@H]1O[C@H](CO)[C@@H](O)[C@H](O)[C@H]1O)C(OC(=O)/C=C\c1ccc(O)cc1)C(=O)OCc1ccc(O[C@@H]2O[C@H](CO)[C@@H](O)[C@H](O)[C@H]2O)cc1 (some centres undefined),-30.7% (inactive),–,–
C/C(=C\CCC(C)CCO)C(=O)O[C@@H]1[C@@H](O)[C@H](OC2OC=C(C(=O)O)C3CCC(C)(O)C23)O[C@H](CO)[C@H]1O (some centres undefined),0.262% (inactive),–,–
C[C@H](NC(=O)CCc1nc2ccccc2c(=O)[nH]1)c1ccccc1,-7.11% (inactive),–,–
CC(C)(O)/C=C/CC(C)(O)C1C(O)CC2(C)C3CCC4C(C)(C)C(=O)CCC4(C)C3CCC12C (centres undefined),1.96% (inactive),–,–
CC1(C)CC[C@]2(C(=O)O[C@@H]3O[C@H](CO)[C@@H](O)[C@H](O)[C@H]3O)CC[C@]3(C)C(=CCC4[C@@]5(C)C[C@@H](O)[C@H](O)[C@](C)(C=O)C5CC[C@]43C)[C@@H]2[C@@H]1O (some centres undefined),-5.81% (inactive),–,–
NC(=O)Nc1cc(-c2cccc(F)c2)sc1C(=O)NC1CCCNC1 (centres undefined),-108% (inactive),–,–
CC(C)(C)C(=O)CN1C(=O)[C@H](NC(=O)Nc2cccc(C(=O)O)c2)CN(C2CCCCC2)c2ccccc21,1.37% (inactive),–,–
CC1=C(C(=O)O)/C(=C/CO[C@@H]2O[C@H](COC(=O)/C=C/c3ccc(O)cc3)[C@@H](O)[C@H](O)[C@H]2O)C(O)C1 (some centres undefined),1.96% (inactive),–,–
CC1(C)C[C@H](O)C[C@@]2(C)OC(=O)C=C12,–,–,inactive
Nc1nc2c(ncn2[C@@H]2O[C@H](CO)[C@@H](O)[C@H]2O)c(=O)[nH]1,-9.89% (inactive),–,–
Cc1cc(Nc2ncc3cc(-c4c(Cl)cccc4Cl)c(=O)n(C)c3n2)ccc1F,–,2310 nM (active),–
O=S(=O)(c1ccc(S(=O)(=O)n2cnc3ccccc32)cc1)N1CCCCCC1,-10.3% (inactive),–,–
CC(=O)/C=C/[C@H]1[C@](C)(O)[C@@H](O)[C@H](OC(C)=O)C2C(C)(C)CCC[C@@]21C (some centres undefined),-3.84% (inactive),–,–
CCN(Cc1cccnc1)C(=O)CN(c1ccc(OC)nc1)S(=O)(=O)c1ccccc1C,–,–,inactive
CNS(=O)(=O)c1ccccc1Nc1nc(Nc2ccc(N3CCN(C)CC3)cc2OC)ncc1Cl,–,1300 nM (active),–
